Source: PubChem (National Center for Advancing Translational Sciences (NCATS))
This is one part of a sample in which hits are shown more often than they occur.
Shiga toxin inh: A qHTS for Small Molecule Inhibitors of Shiga Toxin; Vero cells, Shiga toxin protein synthesis inhibition reporter; 9.2% of 290,000 active; inhibition, % at 38.7 µM; in the data active means inhibition mostly above about 28%, no sharp cut-off; inactive means mostly below about 43%
AMA1 RON2 block: qHTS for Inhibitors of AMA1-RON; Towards Development of Antimalarial Drug Lead: Primary Screen; Plasmodium falciparum AMA1 (3D7) - RON2 peptide interaction; AlphaScreen AMA1-biotinylated RON2 peptide binding; Potency, µM (top dose mostly 58.2 µM), usual class: inhibitors; 0.2% of 360,000 active; AID 720542, 2013; active means well fitted inhibition curve with a large enough effect; inconclusive means small, poorly fitted or top-dose-only effect; inactive means no such curve, though single readings can be large or run the other way; further: nearly all actives have a fitted effect of over 45% in size
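AMA1 (3D7) with his tag at 25 nM final met compounds first, then biotinylated RON2 peptide at 25 nM; detection used donor plus acceptor beads, 10 µg/mL apiece, read by AlphaScreen after 30 min at room temperature.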
Lassa entry inh: qHTS for Inhibitors of binding or entry into cells for Lassa Virus; 1.2% of 300,000 active; Lassa virus pseudotype entry inhibition, cell reporter; AID 540256, 2011; Potency, µM (highest dose often 37.9 µM), hits mostly inhibitors; calls by dose curve; tested in HEK293 cells; further: nearly all actives have a fitted effect of over 50% in size
CHX counter: Cycloheximide Counterscreen for Small Molecule Inhibitors of Shiga Toxin. cell reporter, cycloheximide protein synthesis inhibition counterscreen. max response, %. 12% of 300,000 active; in the data active means max response mostly above about 13%, no sharp cut-off; inactive means mostly below about 14%; further: read at 38.3 µM for the half of the compounds with a filed dose
MARV entry inh: qHTS for inhibitors of binding or entry into cells for Marburg Virus | 1.8% of 300,000 active | Potency, µM (doses to about 37.8 µM), actives largely listed as inhibitors | Marburg virus pseudotyped entry inhibition, cell reporter; calls by dose curve; tested in HEK293 cells
A number is an active result; [ ] = dose if it differs, or a comment.

CCN1CCCC1CN(Cc1cc2ccc(C)c(C)c2[nH]c1=O)C(=O)Nc1ccccc1OC (stereo not drawn) was read as Shiga toxin inh inactive, AMA1 RON2 block inactive, Lassa entry inh inactive, CHX counter inactive and MARV entry inh 18µM.
Fc1ccc(/C=N/Nc2nccnc2Cl)cc1 was read as Shiga toxin inh 95.6, AMA1 RON2 block inactive and CHX counter 39.9.
Screening Cc1cc(C(=O)NC2Cc3ccccc3C2)c(C)o1 returned Shiga toxin inh 66.4, AMA1 RON2 block inactive, CHX counter 56.8 and MARV entry inh inactive.
CN1CCN(c2ccc(NC(=O)Cc3ccccc3)cc2)CC1 was read as Shiga toxin inh 75.1, AMA1 RON2 block inactive, Lassa entry inh inactive, CHX counter 55.1 and MARV entry inh inactive.
COc1cccc(NC(=O)c2ccn(C)n2)c1 was read as Shiga toxin inh 72, AMA1 RON2 block inactive, Lassa entry inh inconclusive, CHX counter 41 and MARV entry inh inactive.
`O=C(Nc1nc(-c2ccccn2)cs1)c1cc(Cl)ccc1[N+](=O)[O-]` gave Shiga toxin inh inactive, AMA1 RON2 block inactive, Lassa entry inh 4.5µM, CHX counter inactive and MARV entry inh 2.8µM.
Screening O=C(Nc1ccccc1C(=O)NCCc1ccccc1)c1cnccn1 returned Shiga toxin inh inactive, AMA1 RON2 block inactive, Lassa entry inh inactive, CHX counter 19 and MARV entry inh inconclusive.
Screening CCOc1ccc(NC(=O)N(Cc2ccc(C)cc2)Cc2ccccn2)cc1 returned Shiga toxin inh inactive, AMA1 RON2 block inactive and CHX counter inactive.
`Nc1ccn(Cc2ccccc2)n1` gave Shiga toxin inh inactive, AMA1 RON2 block inactive, Lassa entry inh inactive, CHX counter inactive and MARV entry inh inconclusive.
CC1CCc2nn(CC(=O)Nc3ccccc3Cl)cc2C1 (stereo not drawn) was read as Lassa entry inh inactive and MARV entry inh inconclusive.
Screening Cc1csc(NC(=O)c2cccc(C)c2C)n1 returned Shiga toxin inh inactive, AMA1 RON2 block inactive, Lassa entry inh inactive, CHX counter 38 and MARV entry inh inconclusive.
For O=C(Nc1ncc(Cc2ccccc2Cl)s1)C1CCCO1 (stereo not drawn) the results were Shiga toxin inh 49, AMA1 RON2 block inactive, Lassa entry inh inconclusive, CHX counter 54 and MARV entry inh inconclusive.
C/C(=N\NC(N)=O)c1ccc(-n2ccnc2)cc1 was read as Shiga toxin inh inactive, AMA1 RON2 block inactive, Lassa entry inh inactive, CHX counter inactive and MARV entry inh inactive.
`CCOCCCNC(=O)C(c1ccc(C)cc1)N(Cc1cccs1)C(=O)CNC(C)=O` (stereo not drawn) gave Shiga toxin inh inactive, AMA1 RON2 block inactive, Lassa entry inh inactive, CHX counter inactive and MARV entry inh inconclusive.
`COCCn1c(-c2cccs2)nc2nc3ccccc3nc21` gave Shiga toxin inh inactive, AMA1 RON2 block inactive and CHX counter 12.8.
Screening CCC(=O)Nc1ccc2nc(C3CC3)n(Cc3ccccc3)c(=O)c2c1 returned Shiga toxin inh inactive, AMA1 RON2 block inactive, Lassa entry inh inconclusive, CHX counter inactive and MARV entry inh inactive.
For C(/C=C/c1ccccn1)=C\c1ccccc1 the results were AMA1 RON2 block inactive.
`Cc1cc(OCC(=O)NNC(=O)c2cccnc2)cc(C)c1Cl` gave Shiga toxin inh inactive, AMA1 RON2 block inactive and CHX counter inactive.
`O=C(Nc1ccccc1)Nc1ccc(-n2ccc(C(F)(F)F)n2)cc1` gave Shiga toxin inh 75, AMA1 RON2 block inactive and CHX counter 39.
C=CCNC(=O)C1CC(=O)N(c2ccc(OCC(=O)N3CCCC3)cc2)C1 (stereo not drawn) was read as Shiga toxin inh inactive, AMA1 RON2 block inactive, Lassa entry inh inactive, CHX counter inactive and MARV entry inh inconclusive.
COc1ccc(CN2CCN(S(=O)(=O)c3ccc(NC(C)=O)cc3)CC2)c(OC)c1OC was read as Shiga toxin inh inactive, AMA1 RON2 block inactive, Lassa entry inh inactive and CHX counter inactive.
For C#CCOc1ccccc1/C=N/NC(=O)c1ccccc1OCc1ccccc1 the results were Shiga toxin inh inactive, AMA1 RON2 block inactive and CHX counter inactive.
`CCC(CC)NC(=O)c1cccc(Oc2ccccc2)c1` gave Shiga toxin inh 31, AMA1 RON2 block inactive, Lassa entry inh inactive, CHX counter inactive and MARV entry inh inactive.
